Rows were chosen to be rich in hits. Some 6.1% of all compounds tested hit in one or more screens of this group.
D1 antag – antagonists of human D1 dopamine receptor. HEK293 TREx D1 cells, calcium flux, dopamine EC80; stronger effect = lower value. activity change, negative = inhibition, % at 10 µM. AID 504652. 3.2% of 360,000 active; in the data active means activity change below about -30%; further: on the % scale 0 is the no-effect control and ±100 the full control effect
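Kinetic fluorescence of a calcium dye serves as the read-out. D1-expressing Hek293 Trex cells, induced overnight at 30 C, are exposed to compound for 180 s before an EC80 dopamine addition, then read 180 s further.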
D1 ag – activates the human D1 dopamine receptor; 1% of 360,000 active; HEK293 T-REx D1 cells, calcium flux, agonist mode; P21728; AID 504660; activation, % at 2 µM; in the data active means activation above about 30%; further: 0% is about no effect
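Inducible HEK293 T-REx D1 cells, force-coupled to calcium signalling, were plated at 4000 cells/well with tetracycline and held overnight at 30 C. After no-wash calcium dye loading, compound-evoked calcium rise over 180 s flagged agonists.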
D3 ag – agonists of human D3 dopamine receptor. P35462. D3R DiscoveRx beta-arrestin cells, luminescence, 90 min. max activation, %. 0.58% of 410,000 active; in the data active means max activation above about 30%; further: 0% is about no effect
Target sequence (P35462 whole entry, looked up): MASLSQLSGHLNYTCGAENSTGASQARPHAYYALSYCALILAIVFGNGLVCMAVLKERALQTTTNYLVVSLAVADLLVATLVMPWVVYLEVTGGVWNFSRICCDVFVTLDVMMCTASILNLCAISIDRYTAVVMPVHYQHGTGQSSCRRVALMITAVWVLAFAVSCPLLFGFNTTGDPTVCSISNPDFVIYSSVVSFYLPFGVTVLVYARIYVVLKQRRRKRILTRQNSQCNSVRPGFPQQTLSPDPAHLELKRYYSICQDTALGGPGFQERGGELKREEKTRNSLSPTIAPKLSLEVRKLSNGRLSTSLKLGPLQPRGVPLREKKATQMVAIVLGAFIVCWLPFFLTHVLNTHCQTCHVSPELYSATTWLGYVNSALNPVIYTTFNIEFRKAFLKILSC
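Agonist mode: compounds and dopamine controls were applied to plated cells for 90 min at 37 degrees C after an overnight attachment at 1500 cells/well. Luminescent read-out followed 30 - 60 minutes at room temperature with DiscoveRx detection reagent.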
ERG-DNA inh – ERG Ets/DNA interaction inhibition | P11308 | fluorescence polarization, His-ERG Ets domain / labelled DNA | Potency, µM (top dose mostly 76.9 µM), inactives show at the highest dose FP activity, negative = inhibition, usual class: inhibitors | 0.028% of 370,000 active | AID 624246; active means well fitted inhibition curve with a large enough effect in the polarisation, with a control signal flat; inconclusive means small, poorly fitted or top-dose-only effect, or effect the other way, or a change in a side signal; inactive means no such curve, though single readings can be large or run the other way; the % refers to the polarisation;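 further: polarization taken with two DNA probes labelled with fluorescein and Texas red; potency means the concentration at half of the fitted maximal effect; % of control where 0% means no effect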
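His-tagged ERG Ets domain (1 uM in the protein solution; 300mM KCl, 50mM Tris-HCl, 1mM EDTA, 1mM DTT, pH 7.5) received compound, then a probe mix of 5 nM fluorescein-DNA and 100nM Texas-615-DNA. Fluorescence polarization was read for both dyes.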
D1 potentiator – enhances dopamine response at the human D1 receptor; HEK293 TREx D1 cells, calcium flux, dopamine EC20 potentiation; potentiation, % at 10 µM; AID 504651; 0.036% of 360,000 active; P21728; in the data active means potentiation above about 30%; further: 0% is about no effect
DRD3 antagonist – antagonists of human D3 dopamine receptor | P35462 | D3R cells, DiscoveRx beta-arrestin luminescence, antagonist mode; stronger effect = lower value | max response, negative = inhibition, % | 2.5% of 360,000 active | AID 652054; in the data active means max response below about -50%; inconclusive means no clear call, values can overlap the other calls; further: on the % scale 0 is the no-effect control and ±100 the full control effect
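Cells expressing the human receptor were seeded at 1500 cells/well, incubated overnight at 37 degrees C in 5% CO2, then exposed to library compounds with dopamine controls for 90 minutes at 37 degrees C before luminescent detection.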
The depositor's hits bear a star; ? = inconclusive; . = no result given.

SMILES | D1 antag | D1 ag | D3 ag | ERG-DNA inh | D1 potentiator | DRD3 antagonist
COc1cc(/C=C(\C#N)C(=O)NCCc2ccccc2)cc(OC)c1O | 15.9 | 72.7* | 0.7 | -3.8% | 2.3 | 1.7
COc1ccc(CS(=O)(=O)/C(Cl)=C(/Cl)C(=O)Nc2ccc(OC)nc2)cc1 | -22.2 | 3.0 | -17.0 | 13.2% | -8.4 | -50.8*
O=C(CSc1ccc(-c2ccc(Cl)cc2)nn1)NC1CCCC1 | -26.2 | 27.9 | 15.1 | -10.9% | -7.5 | 28.8
O=C1C(Cc2ccccc2)Nc2ncnc(N3CCc4ccccc4C3)c2N1Cc1ccc(Cl)cc1 (stereo unspecified) | -10.3 | -0.6 | -22.7 | 1.7% | 3.9 | -59.2*
COCCNC(=O)c1ccc(CN2CCc3ccccc3C2)cc1 | 18.6 | 1.0 | -14.8 | -4.5% | 0.5 | ?
COc1ccccc1NC(=O)N1CCN(c2nnc(C)c3c(C)n(-c4ccc(Cl)cc4)nc23)CC1 | 2.5 | 2.2 | -1.5 | 2.5% | -4.3 | .
CC(C)(C)CC(C)(C)NC(=S)NC1CCN(Cc2ccccc2)CC1 | 6.6 | 18.1 | -13.3 | 1.3% | -8.2 | ?
COc1ccc(OC)c(NC2=NC3(CCCC3)N=C(N)N2)c1 | -56.8* | 6.5 | -4.9 | 0.4% | -22.9 | -57.6*
Cc1ccc(-c2csc3ncnc(SCC(N)=O)c23)cc1 | -4.5 | 0.7 | 1.2 | -1.2% | 10.1 | 20.3
Cc1ccc(NS(=O)(=O)c2ccc(N/N=C/c3ccncc3)c([N+](=O)[O-])c2)c(C)c1 | -0.3 | 2.0 | -4.1 | -8.5% | -4.8 | -2.7
CCc1nc2ccccc2c(C(=O)NCc2ccccc2)c1C | -48.8* | 1.0 | -3.7 | ? | -3.2 | -2.9
Cc1ccc2nc3sc(C(=O)N4CCCc5ccccc54)c(N)c3cc2c1 | 9.4 | 36.4* | -28.5 | -1.8% | -1.1 | ?
Cc1cccc(Nc2ccc(S(=O)(=O)N3CCOCC3)cc2[N+](=O)[O-])c1 | -25.5 | 3.1 | -7.2 | -5.7% | . | -15.3
Cc1cc(C)c(C(=O)NCC2CCCO2)c(C)c1C(=O)NCC1CCCO1 (stereo unspecified) | -3.4 | 1.2 | 0.5 | -4.3% | 2.6 | -0.3
COc1ccc(-n2nc3c(c2NC(=O)COc2ccccc2)CS(=O)(=O)C3)cc1 | -1.6 | 1.1 | -1.0 | -6.0% | -3.5 | 4.3
Cc1ccc(SCc2nnc(NC(=O)c3ccccc3)s2)cc1 | -42.4* | 1.7 | -1.6 | -3.6% | -6.8 | -9.2
CCOC(=O)c1cc2sc(C)cc2n1CC(=O)N1CCOCC1 | -7.7 | 1.7 | 8.0 | . | 3.3 | -12.1
O=C(C1CCCN(S(=O)(=O)c2cccc3nsnc23)C1)N1CCc2ccccc21 (stereo unspecified) | -7.0 | 7.5 | -1.9 | -3.0% | -3.5 | -12.4
COc1ccc(NS(=O)(=O)c2ccc3oc(Nc4ccc5c(c4)OCCO5)nc3c2)cc1 | -27.8 | -3.1 | 4.7 | -0.5% | -7.3 | -56.3*
O=C(CSc1nnc(Cn2nnc3ccccc32)o1)N(Cc1ccc(F)cc1)c1ccccc1 | -41.2* | 2.4 | 5.2 | . | -2.6 | 16.1
COc1ccc(Sc2ncnc3onc(C)c23)cc1 | -42.5* | -0.9 | -0.7 | -6.0% | -2.6 | -16.0
Cc1cc(=O)oc2c3c(cc(OCC(=O)NCC(=O)O)c12)OC(C)(C)CC3 | -0.9 | 2.6 | -1.1 | 4.3% | -2.9 | -11.2
COc1ccc(C(OC(=O)c2ccco2)C(=O)NC(C)(C)C)cc1 (stereo unspecified) | 6.3 | -0.7 | -8.3 | 2.0% | -3.6 | -6.8
CCC(C(=O)OCC(=O)Nc1cc(OC)ccc1OC)c1ccccc1 (stereo unspecified) | -24.7 | 2.7 | 3.0 | -7.6% | -5.6 | 19.6
Cc1cccc2c1-c1sc(C(=O)NCCCN3CCCC(C)C3)cc1CO2 (stereo unspecified) | -51.2* | 18.7 | -9.8 | -14.1% | -18.7 | -75.8*
COc1ccc(C(=O)NNC(=O)COc2ccc(Cl)cc2C)cc1S(=O)(=O)N1CCOCC1 | -5.4 | 8.2 | -1.2 | 3.7% | -4.8 | -6.8
COc1ccc(NC2CCCN(C(=O)c3cc4ncccn4n3)C2)cc1 (stereo unspecified) | -2.8 | -0.3 | 0.4 | 2.4% | -1.0 | 5.6

Source: PubChem (National Center for Advancing Translational Sciences (NCATS))
